Experimental data: PubChem BioAssay
Calls of active or inactive are those of the source.

Assays:
[1] = E. coli DRC41 culture turbidity changes, primary screen, E. coli filamentation inducer project, strain DRC41, OD650, 48 h (AID 1152);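 note: E. coli MC1000 strain DRC41 lacking acrAB efflux pump and sulA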; conditions: E. coli DRC41 (acrAB sulA), higher = more signal, called active from +8 up or from −8 down
[2] = small-molecule binders of probe aLefty1, primary screen, biochemical, small-molecule microarray, 635/667 nm fluorescence (AID 1153); conditions: higher = more signal;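 note: score merges spot fluorescence with signal-to-noise ratio from the scanned slide images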
[3] = PSAC antagonists in infected red cells, primary screen, cell-based, P. falciparum Indochina, OD700, 1 h (AID 1154); conditions: P. falciparum Indochina infected RBC osmotic lysis, higher = more signal, called active from +8 up or from −8 down
[4] = PSAC antagonists in infected red cells, primary screen, cell-based, P. falciparum Indochina, OD700, 2 h (AID 1155);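 note: lysis reports solute entry through the parasite surface anion channel PSAC; channel blockers reduce lysis of infected cells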; conditions: P. falciparum Indochina infected erythrocytes, osmotic lysis OD700; higher = more signal, called active from +8 up or from −8 down
[5] = osmotic lysis modulators in infected erythrocytes, primary screen, PSAC antagonist project, cell-based, P. falciparum Indochina, OD700, 3 h (AID 1156); conditions: higher = more signal, called active from +8 up or from −8 down
[6] = PSAC antagonists in infected red cells, primary screen, cell-based, P. falciparum Indochina, OD700, 18 h (AID 1157); conditions: P. falciparum Indochina infected erythrocytes, osmotic lysis OD700, 18 h; higher = more signal, called active from +8 up or from −8 down
[7] = modulators of S6 phosphorylation in cells, primary screen, cell-based, A549, cytoblot, luminescence, serum-stimulated (AID 1158); conditions: A549 phospho-S6 cytoblot, 5 h, higher = more signal;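 note: serum-stimulated A549 lung adenocarcinoma cells; signal is phosphorylated S6 detected by cytoblot immunostaining with HRP secondary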
[8] = target: NADPH oxidase 2 (Homo sapiens) (UniProt P04839); assay: NOX2-dependent H2O2 signal modulators, primary screen, NOX inhibitor project, cell-based, HEK293-NOX2, PMA-stimulated, Amplex Red fluorescence (AID 1159); conditions: 45 min, higher = more signal, called active from +8 up or from −8 down; note: test concentration not given here
Chain of NADPH oxidase 2 (Homo sapiens) (P04839 whole entry, looked up): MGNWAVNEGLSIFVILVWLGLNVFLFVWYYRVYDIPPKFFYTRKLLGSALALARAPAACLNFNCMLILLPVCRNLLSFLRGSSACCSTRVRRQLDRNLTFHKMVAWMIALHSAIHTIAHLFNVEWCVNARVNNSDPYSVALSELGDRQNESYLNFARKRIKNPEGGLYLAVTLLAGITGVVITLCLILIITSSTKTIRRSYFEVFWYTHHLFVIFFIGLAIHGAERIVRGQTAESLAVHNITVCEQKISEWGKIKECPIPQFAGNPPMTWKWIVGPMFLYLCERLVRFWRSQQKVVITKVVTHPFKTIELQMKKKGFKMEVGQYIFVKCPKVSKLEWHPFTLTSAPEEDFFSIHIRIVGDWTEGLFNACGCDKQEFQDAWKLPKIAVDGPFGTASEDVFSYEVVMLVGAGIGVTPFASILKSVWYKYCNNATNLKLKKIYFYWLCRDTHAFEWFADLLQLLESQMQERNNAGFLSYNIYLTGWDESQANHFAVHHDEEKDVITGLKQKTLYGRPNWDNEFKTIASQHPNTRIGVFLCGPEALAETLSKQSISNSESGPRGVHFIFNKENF

[9] = target: NADPH oxidase 4 (Homo sapiens) (UniProt Q9NPH5); assay: NOX4-dependent H2O2 signal modulators, primary screen, NOX inhibitor project, cell-based, HEK293-NOX4, tetracycline-induced, Amplex Red fluorescence (AID 1160); conditions: 45 min, higher = more signal, called active from +8 up or from −8 down
Chain of NADPH oxidase 4 (Homo sapiens) (Q9NPH5 whole entry, looked up): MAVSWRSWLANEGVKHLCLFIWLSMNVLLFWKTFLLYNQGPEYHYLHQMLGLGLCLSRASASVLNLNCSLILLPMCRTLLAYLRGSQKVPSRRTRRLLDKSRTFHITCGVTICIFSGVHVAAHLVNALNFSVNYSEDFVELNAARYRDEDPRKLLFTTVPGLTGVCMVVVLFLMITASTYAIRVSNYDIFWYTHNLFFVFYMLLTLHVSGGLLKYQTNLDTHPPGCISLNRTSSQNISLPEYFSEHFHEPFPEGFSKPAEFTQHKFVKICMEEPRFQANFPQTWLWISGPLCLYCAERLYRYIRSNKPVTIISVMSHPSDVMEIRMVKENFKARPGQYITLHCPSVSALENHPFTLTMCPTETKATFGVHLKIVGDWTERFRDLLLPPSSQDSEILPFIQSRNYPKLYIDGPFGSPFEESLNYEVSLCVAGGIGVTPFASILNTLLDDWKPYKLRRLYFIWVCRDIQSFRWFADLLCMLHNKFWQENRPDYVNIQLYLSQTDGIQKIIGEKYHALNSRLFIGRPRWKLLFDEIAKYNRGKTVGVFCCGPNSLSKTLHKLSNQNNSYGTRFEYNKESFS

[10] = target: NADPH oxidase 5 (Homo sapiens) (UniProt Q96PH1); assay: NOX5-dependent H2O2 signal modulators, primary screen, NOX inhibitor project, cell-based, HEK293-NOX5, Amplex Red fluorescence (AID 1161); conditions: HEK293-NOX5, ionomycin, 45 min, higher = more signal
Chain of NADPH oxidase 5 (Homo sapiens) (Q96PH1 whole entry, looked up): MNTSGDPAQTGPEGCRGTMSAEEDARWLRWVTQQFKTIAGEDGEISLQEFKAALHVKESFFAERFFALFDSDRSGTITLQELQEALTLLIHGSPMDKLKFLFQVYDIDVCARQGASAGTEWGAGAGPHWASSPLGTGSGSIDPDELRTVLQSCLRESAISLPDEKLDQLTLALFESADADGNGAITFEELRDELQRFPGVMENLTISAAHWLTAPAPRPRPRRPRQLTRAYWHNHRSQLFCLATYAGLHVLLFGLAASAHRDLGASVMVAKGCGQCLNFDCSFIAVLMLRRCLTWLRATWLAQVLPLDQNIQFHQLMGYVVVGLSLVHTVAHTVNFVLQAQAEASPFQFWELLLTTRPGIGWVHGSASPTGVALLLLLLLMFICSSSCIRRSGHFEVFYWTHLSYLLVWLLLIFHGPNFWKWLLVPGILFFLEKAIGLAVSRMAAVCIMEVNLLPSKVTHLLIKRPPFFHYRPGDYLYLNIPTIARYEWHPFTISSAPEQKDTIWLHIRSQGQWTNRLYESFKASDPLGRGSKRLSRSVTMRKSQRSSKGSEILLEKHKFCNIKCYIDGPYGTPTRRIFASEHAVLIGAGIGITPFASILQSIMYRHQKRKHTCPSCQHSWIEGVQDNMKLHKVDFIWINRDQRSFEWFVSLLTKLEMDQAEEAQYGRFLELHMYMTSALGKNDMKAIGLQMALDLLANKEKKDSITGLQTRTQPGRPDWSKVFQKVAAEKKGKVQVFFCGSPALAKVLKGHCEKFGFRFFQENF

[11] = A549 cell viability effects, profiling panel, calcein-AM fluorescence, 48 h, basal (AID 1162); conditions: higher = more signal; note: test concentration not given here
[12] = adipocyte viability effects, profiling panel, cell-based, 3T3-L1 adipocytes, calcein-AM fluorescence, 48 h, basal (AID 1163); conditions: 3T3-L1 adipocytes viability, higher = more signal; note: test concentration not given here
[13] = HepG2 cell viability effects, profiling panel, calcein-AM fluorescence, 48 h, basal (AID 1164); conditions: higher = more signal; note: test concentration not given here
[14] = MM1S cell viability effects, profiling panel, calcein-AM fluorescence, 48 h, basal (AID 1165); conditions: higher = more signal;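 note: viability of MM1S multiple myeloma cells under basal unstimulated conditions; test concentration not given here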
[15] = basal RPMI8226 viability, no added stimulus, profiling panel, cell-based, calcein-AM fluorescence, 48 h, PK04 Diversity Set (AID 1166); conditions: RPMI8226 myeloma viability, higher = more signal;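 note: cells grown under basal conditions without added stimulus; test concentration not given here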
[16] = basal HepG2 mitochondrial membrane potential changes, profiling panel, cell-based, JC-1 fluorescence, 24 h, 100 nL compound (AID 1167); conditions: higher = more signal; note: test concentration not given here
[17] = basal 3T3-L1 adipocyte mitochondrial potential changes, profiling panel, cell-based, JC-1 fluorescence, 3T3-L1 adipocytes, 24 h, 100 nL compound (AID 1168); conditions: JC-1 mitochondrial fluorescence, higher = more signal, called active from +8 up or from −8 down; note: test concentration not given here
[18] = basal RPMI8226 mitochondrial membrane potential changes, profiling panel, cell-based, JC-1 fluorescence, 24 h, 100 nL compound (AID 1169); conditions: RPMI8226 myeloma, JC-1 mitochondrial potential fluorescence, higher = more signal; note: test concentration not given here
[19] = basal MM1S mitochondrial membrane potential changes, profiling panel, cell-based, JC-1 fluorescence, 24 h, 100 nL compound (AID 1170); conditions: higher = more signal; note: test concentration not given here
[20] = A549 lung cancer cell viability effects, profiling panel, resazurin fluorescence, 24 h, PK04 Diversity Set (AID 1171); conditions: higher = more signal, called active from +8 up or from −8 down; note: test concentration not given here

Row | SMILES | z-score [1] | composite z-score [2] | z-score [3] | z-score [4] | z-score [5] | z-score [6] | z-score [7] | z-score [8] | z-score [9] | z-score [10] | z-score [11] | z-score [12] | z-score [13] | z-score [14] | z-score [15] | z-score [16] | z-score [17] | z-score [18] | z-score [19] | z-score [20]
1 | CC[C@@H](c1ccccc1)n1c(=O)n2n(c1=O)[C@H]1[C@H](O)[C@@H]3O[C@@H]3C(=NOCC(C)C)[C@H]1CC2 | -1.11 (inactive) | -0.0508 | -0.0462 (inactive) | -0.155 (inactive) | 0.282 (inactive) | -0.0656 (inactive) | 0.123 | 1.72 (inactive) | 0.386 (inactive) | 0.371 | -0.342 | 0.245 | -0.389 | -0.288 | 0.44 | -1.16 | -1.67 (inactive) | -0.0693 | 0.448 | 0.276 (inactive)
2 | CCOC(=O)[C@H](Cc1ccccc1)NC(=O)CCC1CC(OC(=O)NCc2ccc3c(c2)OCO3)CC2(CCCC(COC(=O)NCc3ccccc3)O2)O1 (stereo not given in full) | 0.0722 (inactive) | -0.101 | 0.0765 (inactive) | 0.979 (inactive) | -1.37 (inactive) | 0.565 (inactive) | -0.0074 | -0.988 (inactive) | 0.852 (inactive) | 0.562 | -0.195 | -0.64 | 0.607 | 0.84 | 0.709 | 2.27 | 0.392 (inactive) | 0.0886 | -0.997 | 0.98 (inactive)
3 | CC(C)(C)OC(=O)CC[C@]1(C(N)=O)COC(c2ccc(OCCCO)cc2)=N1 | 0.311 (inactive) | 0.802 | 0.75 (inactive) | -0.267 (inactive) | 0.295 (inactive) | 0.0515 (inactive) | -0.777 | 0.381 (inactive) | -0.585 (inactive) | 0.612 | 0.371 | 0.0132 | 0.0668 | 0.909 | -0.881 | -0.143 | -0.0265 (inactive) | 0.484 | -0.284 | -1.05 (inactive)
4 | CCCNC(=O)[C@@H]1c2ccccc2C(=O)N(c2ccc(C)cn2)[C@H]1c1ccc(CO)cc1 | -0.292 (inactive) | -0.303 | 1.97 (inactive) | -0.0991 (inactive) | 0.562 (inactive) | 0.0336 (inactive) | 0.214 | 0.114 (inactive) | 0.0822 (inactive) | -0.974 | -0.293 | -0.857 | -0.108 | -0.336 | -0.0505 | -0.833 | 0.123 (inactive) | 0.657 | -0.351 | 0.418 (inactive)
5 | COC(=O)[C@@H]1CCCN1C(=O)[C@@H](C)CO | -0.926 (inactive) | -0.147 | 0.34 (inactive) | -0.603 (inactive) | 0.864 (inactive) | -1.69 (inactive) | 1.4 | -0.366 (inactive) | -0.739 (inactive) | -1.15 | 0.0364 | 0.512 | -0.52 | -2.77 | -0.57 | -0.952 | 0.514 (inactive) | -0.157 | -1.32 | -1.14 (inactive)
6 | C[C@H](c1ccccc1)N1C(=O)[C@H]2[C@H]3[C@H](O)[C@H](O)CC(=O)[C@@H]3CC[C@H]2C1=O | -0.228 (inactive) | 0.173 | 0.12 (inactive) | 0.321 (inactive) | 0.151 (inactive) | -0.12 (inactive) | -0.448 | 0.292 (inactive) | -0.112 (inactive) | -0.092 | -0.311 | -0.0863 | -0.254 | -0.0752 | 0.299 | 0.032 | -0.239 (inactive) | -0.0521 | 0.25 | -0.164 (inactive)
7 | COc1ccc(O[C@H]2C=C[C@@H](c3ccccc3)O[C@@H]2COC(=O)CCC(C)=NOC(C)CN2CCCCc3nc(C)c(C)cc32)cc1 (stereo not given in full) | 0.233 (inactive) | -0.584 | 21.7 (active) | 3.58 (inactive) | 1.68 (inactive) | 1.15 (inactive) | -0.0603 | -2.04 (inactive) | -0.369 (inactive) | -0.824 | -0.294 | -0.471 | 0.197 | -1.35 | -0.666 | 0.775 | -0.313 (inactive) | -0.508 | -0.903 | 1.61 (inactive)
8 | CCc1cc2c(nc1CC)CCN(CCC(C)=NOC[C@@H](O)[C@H]1O[C@@H]3OC(C)(C)O[C@@H]3[C@H]1O)C2 | -1.12 (inactive) | -0.179 | 0.202 (inactive) | -0.336 (inactive) | 0.0286 (inactive) | 0.0977 (inactive) | -0.512 | 0.336 (inactive) | 0.494 (inactive) | 2.57 | 0.719 | 0.879 | 1.09 | -1.1 | -0.531 | 0.244 | -1.1 (inactive) | 0.527 | -0.162 | -0.0919 (inactive)
9 | O=C1[C@H]2[C@H]3[C@H](O)[C@H](O)CC(=NO[C@@H]4O[C@H](CO)[C@@H](O)[C@H](O)[C@H]4O)[C@H]3CC[C@H]2C(=O)N1C1CCCCC1 | -0.094 (inactive) | -0.0046 | 3.65 (inactive) | -0.0811 (inactive) | -0.284 (inactive) | -0.136 (inactive) | 0.561 | -0.717 (inactive) | 1.15 (inactive) | 0.329 | -0.649 | 0.034 | -0.627 | 0.206 | 0.115 | -0.871 | -1.53 (inactive) | 0.368 | -0.11 | 0.302 (inactive)
